Screens as filed in PubChem.
SIRT5 block: sirtuin-5 (human) deacylase inhibition; Q9NXA8; Purified SirT5, succinyl-peptide AMC, trypsin-coupled fluorescence; inhibition, % at 15 µM; 330,000 compounds, 1.1% hits; AID 652115; in the data active = inhibition above about 15%
CASP6 VEID inh: caspase-6 (human) enzyme inhibition; P55212; inhibition, % at 12.5 µM; purified caspase-6, Z-VEID-R110 cleavage fluorescence; AID 686996; 350,000 compounds, 0.53% hits;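 active = mean inhibition across replicates at least about 35%, with every replicate also reaching that limit, limit read from the data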;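 also: 0% = median of neutral control wells and 100% = no fluorescence left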
Target sequence (P55212 24-179 limits assumed): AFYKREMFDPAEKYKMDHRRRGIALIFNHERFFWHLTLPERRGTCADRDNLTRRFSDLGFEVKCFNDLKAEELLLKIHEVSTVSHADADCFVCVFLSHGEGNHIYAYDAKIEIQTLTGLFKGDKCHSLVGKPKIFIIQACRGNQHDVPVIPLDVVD
Target sequence (P55212 194-293 limits assumed): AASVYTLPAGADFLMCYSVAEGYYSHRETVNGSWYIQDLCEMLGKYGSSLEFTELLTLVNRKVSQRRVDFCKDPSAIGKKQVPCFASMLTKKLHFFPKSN
SUMO HTRF inh: SUMOylation inhibition; AID 2006; HTRF SUMOylation assay, SAE1/SAE2 + UBC9, in vitro; inhibition, % at 35 µM; 290,000 compounds, 0.36% hits; in the data active = inhibition above about 50%, passing the limit was not always enough
Target sequence (P63279 whole entry, looked up): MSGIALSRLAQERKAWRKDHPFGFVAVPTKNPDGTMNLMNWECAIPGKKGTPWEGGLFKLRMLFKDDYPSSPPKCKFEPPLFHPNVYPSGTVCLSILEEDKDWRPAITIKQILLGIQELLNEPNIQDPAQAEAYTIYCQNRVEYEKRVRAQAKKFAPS
NSD2 inh: NSD2 (human) methyltransferase inhibition; NSD2 peptide methylation, AlphaScreen, 120 min; inhibition, % at 12.5 µM; O96028; 310,000 compounds, 0.54% hits; in the data active = inhibition above about 50%
The depositor's hits bear a star; . = no result shown; ! = not confirmed by another sample. Compounds with a hit are over-represented: about 1.6% of the library has one in this group of screens.

SMILES	SIRT5 block	CASP6 VEID inh	SUMO HTRF inh	NSD2 inh
COc1ccccc1CNC(=O)C(NS(=O)(=O)c1cccc2nsnc12)C(C)C (configuration not stated)	19.2*	2.1	18.2	0.0
COc1ccc(NC(=O)N(C)C[C@H]2Oc3ccc(NC(=O)Cn4cnnn4)cc3C(=O)N([C@@H](C)CO)C[C@@H]2C)cc1	6.2	0.0	.	.
Cc1noc(C)c1NC(=O)Nc1ccc2c(c1)C(=O)N([C@H](C)CO)C[C@H](C)[C@H](CN(C)C(=O)Nc1ccc(C(F)(F)F)cc1)OCCCC[C@@H](C)O2	6.4	-0.6	.	.
CCS(=O)(=O)N1CCC2(CC1)CN(Cc1ccccc1OC)[C@H](CO)c1c2c2ccc(OC)cc2n1C	3.4	3.0	.	.
Cc1cc(/C=N/n2c(COc3ccccc3)nc3ccccc3c2=O)c(O)c([N+](=O)[O-])c1	.	.	93.3*	8.1
C[C@@H]1CN([C@H](C)CO)C(=O)c2cccc(NC(=O)C3CCCCC3)c2O[C@@H]1CN(C)CC1CC1	21.3*	0.6	.	.
C[C@H]1CN([C@@H](C)CO)S(=O)(=O)c2ccc(C#CC(C)(C)O)cc2O[C@@H]1CN(C)Cc1ccc(F)cc1	15.7*	2.1	.	.
C[C@@H]1CN([C@@H](C)CO)C(=O)c2cc(NS(=O)(=O)c3ccc(Cl)cc3)ccc2O[C@H]1CN(C)Cc1ccc(Oc2ccccc2)cc1	16.6*	1.1	.	.
C[C@H]1CN([C@@H](C)CO)C(=O)c2cc(C#CCN(C)C)cnc2O[C@H]1CN(C)S(=O)(=O)c1ccccc1	63.3*	-2.6	.	.
O=S(=O)(c1ccc(N=C2NN=C(c3cc(F)ccc3F)CS2)cc1)N1CCOCC1	27.3*	.	-27.5	.
COc1cc(CCC(=O)N2CCN(c3ccccc3)CC2)cc(OC)c1OC	28.9*	1.1	3.8	-6.2
CCc1ccc(CN(C)C(=O)C2CCC(=O)N(Cc3ccccn3)C2)cc1 (configuration not stated)	31.1*	-4.2	0.0	-4.8
CN1C(=O)c2cc(NC(=O)c3cccc(F)c3)ccc2OC[C@@H]2O[C@@H](CC(=O)N3CCc4ccccc4C3)CC[C@H]21	6.9	56.0*	.	.
Cc1nc(NC(=O)CSc2nnc3ncccn23)sc1C	.	.	.	1.5
CC(=O)Nc1ccc(N2C(=O)CSC2c2ccc([N+](=O)[O-])cc2)cc1 (configuration not stated)	27.2*	0.5	5.8	-1.3
COc1ccc(C2/C(=C(/O)c3ccc(S(=O)(=O)N4CCOCC4)cc3)C(=O)C(=O)N2CCN2CCOCC2)cc1 (configuration not stated)	1.3	0.2	6.3	-2.0
O=C(O)C1Sc2[nH]c(=O)sc2C2c3ccc(O)cc3OC(=O)C12 (configuration not stated)	-9.3	57.7*	38.8	0.8
C[C@H](CO)N1C[C@H](C)[C@H](CN(C)Cc2ccc(C(F)(F)F)cc2)Oc2ccc(NC(=O)C3CCCCC3)cc2CC1=O	7.8	-2.6	.	.
CCN1/C(=C/c2ccc3cccc(C)c3[n+]2CC)Sc2ccccc21	.	.	16.7	45.5
CO[C@H]1CN(C)C(=O)c2cc(NC(=O)C3CC3)ccc2OC[C@@H](C)N(C(=O)c2ccccc2)C[C@@H]1C	9.7	0.5	.	.
Cc1cccc(/C=C2/Sc3ccc(C(=O)NCCN4CCCC4)cc3NC2=O)c1	-0.9	-75.9	6.0	24.5
N#C[C@@H]1[C@H](c2ccc(C3=CCCCC3)cc2)[C@H](CO)N1S(=O)(=O)c1ccccc1	-2.6	-1.2	.	.
Cc1ccc(S(=O)(=O)N(C)C[C@@H]2OCCCC[C@H](C)Oc3ccc(NS(=O)(=O)c4ccc(Cl)cc4)cc3C(=O)N([C@@H](C)CO)C[C@@H]2C)cc1	21.5*	2.2	.	.
Oc1c(/C=N/Nc2cccc3cccnc23)ccc2ccccc12	.	.	66.4*	-0.7
CC(C)(C)NC(=O)C(c1ccccn1)N(C(=O)c1csnn1)C1CCCC1 (configuration not stated)	26.7*	-4.0	-11.9	-3.1
SMILES	SIRT5 block	CASP6 VEID inh	SUMO HTRF inh	NSD2 inh
Oc1ccccc1C=NNC(=S)NC1CC2C=CC1C2 (configuration not stated)	.	-2.7	.	2.0
N#C/C(=C(/O)COC(=O)CSc1ccc(Cl)cc1)c1nc2ccccc2[nH]1	.	-1.4	2.9	0.2
O=C(Nc1ccccc1)c1ccc(CN2CCc3ccccc3C2)cc1	-1.1	-2.1	8.9	-2.9
CNC(=O)C[C@H]1CC[C@H]2[C@H](COc3ccc(NC(=O)c4cc(F)cc(F)c4)cc3C(=O)N2C)O1	-1.6	-1.1	.	.
C[C@@H]1CN([C@@H](C)CO)C(=O)Cc2cc(NS(=O)(=O)c3ccc(Cl)cc3)ccc2O[C@H]1CN(C)S(=O)(=O)c1cn(C)cn1	-2.2	-2.3	.	.
O=C1NN(c2ccccc2)C(=O)/C1=C/c1ccc(-c2ccc(Cl)c(C(=O)O)c2)o1	13.8	54.6*	2.1	23.5
O=[N+]([O-])c1ccc2c(c1)nc1n2CCCCC1	16.6*	-3.1	15.8	-2.8
CNC(=O)c1sc(-c2ccccc2)nc1C	.	.	-8.7	-4.6
O=C1NC(=O)C(=Cc2ccco2)S1	.	49.0*	.	14.4
